Calb FLC – C. albicans growth modulation with fluconazole; C. albicans CaCi-2 (fluconazole-resistant clinical isolate) + fluconazole, Alamar Blue growth, 48 h; growth inhibition, % (concentration not given with the values); hit rate 0.57% among 300,000; AID 1979;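 active = growth inhibition above about 58% in most replicates, limit read from the data, passing the limit was not always enough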;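 also: all wells also contain fluconazole at 8 µg/ml as a sub-toxic cotreatment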
Yeast superoxide – lowers age-related superoxide in aged yeast cells. S. cerevisiae aged cells, superoxide DHE fluorescence; active compounds read low. superoxide response (% of plate mean), % at 10 µM. hit rate 0.18% among 330,000. AID 2690;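 active = superoxide response under a set limit, about three screen SD below normal, cut at about 65% in these data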;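 also: yeast aged for seven days with compound at 30 °C before DHE staining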
Platelet DG rel – modulates dense granule release in human platelets; hit rate 0.22% among 300,000; inhibition, %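 (compounds screened at 7.5 µM in platelet-rich plasma)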; human platelet-rich plasma, SFLLRN dense granule ATP release, luminescence;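 active = mean replicate score, as percent of positive control, at or above 50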
PolyA inh – yeast polyadenylation inhibition. S. cerevisiae SKY197-pL101 polyadenylation reporter, beta-gal luminescence; efflux-impaired pdr1/pdr3 knockout yeast; score 100 = 6 SD above DMSO. activity score, % at 12 µM. hit rate 0.02% among 300,000. AID 1875;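 active = lowest replicate activity score at least 50, where 100 means six control SD above control mean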;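 also: yeast exposed to compound for 9 h at 30 °C; higher score means more reporter readthrough which indicates perturbed polyadenylation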
SKKanGAS inh – inhibitors of SKKanGAS S. pyogenes growth in kanamycin (SK-promoter or general growth effect). BacTiter-Glo, 6 h. inhibition, % at 7.5 µM. hit rate 1.3% among 300,000. AID 1662;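 active = mean replicate score, as percent of positive control median, at least 50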;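 also: strain carries kanamycin resistance gene driven by streptokinase promoter and grows in 40 µg/ml kanamycin; loss of luminescence reflects streptokinase promoter inhibition or plain growth inhibition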
Large screens that a line does not name were inactive. Most compounds without a hit are left out; they make up all but 2% or so of the library.

Cn1cccc1/C=C1\SC(=S)N(CC(=O)O)C1=O	none (no result: Calb FLC, Platelet DG rel, PolyA inh, SKKanGAS inh)
O=c1c2cc(Cl)ccc2nc(-c2ccc(Cl)c(Cl)c2)n1O	Calb FLC 101, SKKanGAS inh 74
Nc1ncnc2c1ncn2C1OC(CO)C(O)C1O (stereo unspecified)	Platelet DG rel 95.8
CCOC(=O)c1ccc(-c2c(-c3ccccc3OC)oc3ccccc23)cc1F	none (no result: Calb FLC, Platelet DG rel, PolyA inh, SKKanGAS inh)
Cn1c(/C=C/c2cccc([N+](=O)[O-])c2)c([N+](=O)[O-])c(=O)n(C)c1=O	Calb FLC 94
Cc1ccc(CN2C(=O)c3ccccc3NC2c2cc(Br)ccc2O)cc1 (stereo unspecified)	SKKanGAS inh 104.1
O=C(CCS(=O)(=O)c1ccc(F)cc1)Nc1nc(-c2ccccn2)cs1	none
CC(Oc1ccc(Cl)cc1Cl)c1nc(-c2ccc(NC(=O)c3ccco3)cc2)no1 (stereo unspecified)	SKKanGAS inh 54
Cc1ccc(F)c(CNC(=O)C2CCC(=O)N(Cc3ccccn3)C2)c1F (stereo unspecified)	none
O=c1/c(=C\c2cccc(O)c2)sc2nc(-c3ccccc3)c(-c3ccccc3)n12	SKKanGAS inh 70.4
CCOc1ccc(N2C(=O)CC(Sc3nc4ccc(OCC)cc4s3)C2=O)cc1 (stereo unspecified)	Platelet DG rel 56
O=C(Nc1cc(Cl)ccc1N1CCOCC1)C1=COCCO1	none
CCc1ccccc1NC(=O)COc1ccc(C(=S)N2CCCC2)cc1	none
COc1ccc(/C=C2\SC(=S)N(CCCC(=O)N3CCOCC3)C2=O)cc1	none
COc1ccc2oc(C(=O)Nc3nc4ccccc4[nH]3)c(C)c2c1	SKKanGAS inh 78
CCN(CC)C(=O)COc1ccc(C=O)cc1OC	none
O=C(CNC(=O)c1ccccc1Br)N/N=C\c1cc([N+](=O)[O-])cc(Br)c1O	SKKanGAS inh 59
CCOc1ccc(-c2cc(C(=O)OC)nc3c2c(=O)n(C)c(=O)n3C)cc1	SKKanGAS inh 93
CSc1cnn(Cc2ccccc2)c(=O)c1SCc1ccccc1	SKKanGAS inh 68
O=c1c2cc(Cl)ccc2nc(-c2ccccc2)n1O	none
Cc1cc(N/N=C/c2ccc(Cl)cc2Cl)nc(NCc2ccccc2)n1	SKKanGAS inh 92
Cc1ccc(S(=O)(=O)Nc2cccc(C(=O)NCc3ccccn3)c2)cc1F	none
O=C(/C(N=Nc1cccc([N+](=O)[O-])c1)=C(/O)c1ccc(Br)cc1)C(F)(F)F	SKKanGAS inh 84
CCCCn1c(N)c(N(CCOC)C(=O)CCc2ccc(OC)cc2)c(=O)[nH]c1=O	none
CCc1ccccc1NC(=O)NNS(=O)(=O)c1cc(C)ccc1C	SKKanGAS inh 51
O=C(NCc1cccnc1)Nc1cccc(Cl)c1	none
COC(=O)c1ccc(NC(=O)CN2CCN(S(=O)(=O)c3ccc(Br)cc3)CC2)cc1	none
O=C1/C(=C\c2ccc(-c3ccccc3Cl)o2)SC(=S)N1CC1CCCO1 (stereo unspecified)	none
CCC[C@H](CN[C@@H](CNC)[C@H](C)CC)NCCc1cc(C(F)(F)F)cc(C(F)(F)F)c1	SKKanGAS inh 51
O=C(/C=C/Nc1ccccc1F)c1ccc(Br)cc1	none
CCOc1cccc(Nc2cc3n(c(=O)n2)CCc2cc(OC)c(OC)cc2-3)c1	none
O=C(CCC1CCCN(C(=O)c2cccc(F)c2)C1)N1CCN(c2ccccn2)CC1 (stereo unspecified)	none
CCOc1ccc(NC(=O)c2cn(-c3ccc(OCC)cc3)c(=O)c3cc(OC)c(OC)cc23)cc1	Calb FLC 86
CCNC(=S)NNC(=O)c1nn(C)c(C)c1Cl	Calb FLC 119.2
Cc1ccc(S(=O)(=O)NCCC2(C(C)C)CCOC(C)(C)C2)cc1 (stereo unspecified)	none
Cc1c(Cl)cccc1Nc1nc(N)nc(CN2CCc3ccccc3C2)n1	SKKanGAS inh 80.0 (no result: Platelet DG rel)
O=C(Cc1csc(NC(=O)Nc2cccc(Cl)c2)n1)NCc1ccccn1	SKKanGAS inh 86
O=C(N/N=C/c1cc(Br)cc(Br)c1O)c1cccc(S(=O)(=O)N2CCOCC2)c1	SKKanGAS inh 107
N#CCCN(C(=O)COC(=O)C1=NNC(=O)CC1)c1ccccc1	none
O=C(NNC(=S)Nc1ccc(Cl)c(Cl)c1)c1ccccn1	Calb FLC 102, SKKanGAS inh 102
CCC1=NN(C(=O)c2ccccc2O)C(O)(c2ccccc2)C1 (stereo unspecified)	Calb FLC 107, SKKanGAS inh 54
Cn1c(=O)c2c(SCC(=O)N3CCCCC3)nc(-c3ccccc3F)nc2n(C)c1=O	none
O=C(NNc1nc(-c2ccccc2)cs1)c1ccc(F)cc1	SKKanGAS inh 53
CC1(C)Oc2ccc3ccc(=O)oc3c2/C(=C/NNC(N)=S)C1=O	SKKanGAS inh 82.0 (no result: Calb FLC)
Cn1c(=O)c2c(nc(NCc3ccco3)n2C/C=C/c2ccccc2)n(C)c1=O	Platelet DG rel 74
CC(NC(=O)CCCCCCN1C(=O)c2ccccc2C1=O)c1ccc2c(c1)CCCC2 (stereo unspecified)	PolyA inh 82
CCCOc1cc(C)c(S(=O)(=O)NC2CC(C)(C)NC(C)(C)C2)cc1C	none
COc1ccc(Nc2nc(OC)nc(OC)n2)cc1	none
CCCCCCc1nc2ccccc2c(=O)n1NC(=O)c1c(O)c2c(n(CC(C)C)c1=O)CCCC2	SKKanGAS inh 57 (no result: Platelet DG rel)
CCOC(=O)c1ccc(NC(=O)c2ccc(CO)c(C(=O)NC3CCN(C(=O)OCC)CC3)c2)cc1	Calb FLC 104.1
Cc1cccc(NC(=S)NNC(=O)c2cc3c(s2)CCC(C)C3)c1C (stereo unspecified)	Calb FLC 110
Cc1ccc(-c2nn(-c3ccccc3)cc2/C=C2\SC(=S)N(CC(=O)O)C2=O)cc1	SKKanGAS inh 55
COc1ccc(/C(C)=N/NC(=O)c2nnn(-c3nonc3N)c2CN(C)c2ccccc2)cc1	none (no result: Calb FLC)
C/C(=N/NC(=O)c1cc(O)c(O)c(O)c1)c1ccc([N+](=O)[O-])cc1	Calb FLC 91 (no result: Yeast superoxide)
COc1cccc(N2C(=O)Nc3ccc(Br)cc3C2(O)C(=O)NCCN(C)C)c1 (stereo unspecified)	none
COC(=O)c1c(C)nc(C)c(C(=O)OC)c1-c1ccsc1	none (no result: Platelet DG rel)
Cc1ccc(S(=O)(=O)N2CC[C@@H]2C(=O)O)cc1	none
O=C(Cc1csc(NC(=O)Nc2ccc(Cl)cc2)n1)NCc1cccnc1	none
CCC1(c2ccc(Cl)cc2)NC(=S)N(c2ccccc2)N1 (stereo unspecified)	Calb FLC 117.4
Cc1ccc(Nc2c(-c3ccccc3)nc3cnccn23)cc1	none
O=C(Cn1cc([N+](=O)[O-])cn1)N1CCN(Cc2ccc3c(c2)OCO3)CC1	none
Cc1[nH]n(-c2ccccc2)c(=O)c1N=Nc1c(O)cc(S(=O)(=O)N(C)C)c2ccccc12	SKKanGAS inh 84.5
CC1(C(=O)NCc2ccc(Cl)c(Cl)c2)Oc2ccccc2NC1=O (stereo unspecified)	none
CCc1ccccc1Nc1ncnc2ccccc12	none

Compound activity (PubChem)
